# Data reported in PMC7862700, “An all-to-all approach to the identification of sequence-specific readers for epigenetic DNA modifications on cytosine”.
# Legend:
# Assay in all cases: DAPPL (digital affinity profiling via proximity ligation, sequencing); 10 mM Tris-HCl pH 7.5, 50 mM NaCl, 1 mM DTT, 4% glycerol, room temperature, 30 min; GST-TFs on glutathione beads, 16-mer random dsDNA library, 0.1% formaldehyde crosslink after washing; high values mean tight binding
# Conditions in all cases: protein: recombinant; tags: N-terminal GST; dsDNA, one strand shown
# ELK4 = biological target: T1, ELK4 (Homo sapiens, UniProt P28324-2 1-405)
# T1 sequence: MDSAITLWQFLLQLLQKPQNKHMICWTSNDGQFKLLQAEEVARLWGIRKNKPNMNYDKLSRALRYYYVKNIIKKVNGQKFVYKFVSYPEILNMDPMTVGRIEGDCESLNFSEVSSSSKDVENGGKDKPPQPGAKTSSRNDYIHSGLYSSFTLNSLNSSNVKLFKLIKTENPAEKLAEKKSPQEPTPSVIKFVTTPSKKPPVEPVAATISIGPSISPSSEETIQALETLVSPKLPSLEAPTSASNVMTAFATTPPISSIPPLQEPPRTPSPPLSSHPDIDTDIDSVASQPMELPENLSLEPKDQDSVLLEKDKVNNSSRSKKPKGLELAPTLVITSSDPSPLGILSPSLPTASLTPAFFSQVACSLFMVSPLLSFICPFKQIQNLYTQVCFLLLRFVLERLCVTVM
# Procedure, shortened: (§1)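 Beads coated with glutathione captured GST-fused human transcription factors that had been expressed in yeast, and the factors were then given DNA barcodes and pooled with a tag-only sample. The pools were incubated with 200 nmole of a random double-stranded 16-mer DNA library in Tris/NaCl/DTT/glycerol buffer for 30 min at room temperature, washed, crosslinked with 0.1% formaldehyde and proximity-ligated with BsaI/T4 ligase at 37 °C for 1 h. PCR amplification and Illumina NextSeq500 sequencing came last. Binding signal is each hexamer's read frequency for a factor divided by its frequency for the tag-only sample.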
# ELF3 = biological target: T2, ELF3 (Homo sapiens, UniProt P78545 1-371)
# T2 sequence: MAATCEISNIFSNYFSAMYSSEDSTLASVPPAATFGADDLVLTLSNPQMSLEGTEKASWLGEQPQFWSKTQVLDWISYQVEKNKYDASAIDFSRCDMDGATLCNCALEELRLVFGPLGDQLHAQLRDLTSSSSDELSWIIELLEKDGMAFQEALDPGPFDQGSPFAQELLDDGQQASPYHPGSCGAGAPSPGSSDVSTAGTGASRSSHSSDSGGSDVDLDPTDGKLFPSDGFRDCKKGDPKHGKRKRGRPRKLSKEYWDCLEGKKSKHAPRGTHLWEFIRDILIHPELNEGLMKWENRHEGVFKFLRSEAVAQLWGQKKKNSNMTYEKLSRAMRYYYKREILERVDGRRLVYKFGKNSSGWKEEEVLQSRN
# Procedure, shortened: as §1
# ETV1 = ETV1 (Homo sapiens, UniProt P50549 1-477)
# Sequence of ETV1 (P50549 whole entry): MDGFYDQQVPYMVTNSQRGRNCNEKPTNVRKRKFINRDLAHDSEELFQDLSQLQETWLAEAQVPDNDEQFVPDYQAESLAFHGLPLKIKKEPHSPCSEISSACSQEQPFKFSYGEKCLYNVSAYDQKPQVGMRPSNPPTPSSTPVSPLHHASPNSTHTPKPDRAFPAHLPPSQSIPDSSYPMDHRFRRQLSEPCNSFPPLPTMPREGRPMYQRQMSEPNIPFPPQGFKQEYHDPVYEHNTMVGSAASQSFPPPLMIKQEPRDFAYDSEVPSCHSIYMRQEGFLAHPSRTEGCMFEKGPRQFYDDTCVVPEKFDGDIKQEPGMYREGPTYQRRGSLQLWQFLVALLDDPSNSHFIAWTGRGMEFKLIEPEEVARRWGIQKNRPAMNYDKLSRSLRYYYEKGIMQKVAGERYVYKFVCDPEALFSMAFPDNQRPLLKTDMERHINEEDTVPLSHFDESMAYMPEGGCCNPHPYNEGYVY
# Procedure, shortened: as §1
# ERF = biological target: T3, ERF (Homo sapiens, UniProt P50548 1-548)
# T3 sequence: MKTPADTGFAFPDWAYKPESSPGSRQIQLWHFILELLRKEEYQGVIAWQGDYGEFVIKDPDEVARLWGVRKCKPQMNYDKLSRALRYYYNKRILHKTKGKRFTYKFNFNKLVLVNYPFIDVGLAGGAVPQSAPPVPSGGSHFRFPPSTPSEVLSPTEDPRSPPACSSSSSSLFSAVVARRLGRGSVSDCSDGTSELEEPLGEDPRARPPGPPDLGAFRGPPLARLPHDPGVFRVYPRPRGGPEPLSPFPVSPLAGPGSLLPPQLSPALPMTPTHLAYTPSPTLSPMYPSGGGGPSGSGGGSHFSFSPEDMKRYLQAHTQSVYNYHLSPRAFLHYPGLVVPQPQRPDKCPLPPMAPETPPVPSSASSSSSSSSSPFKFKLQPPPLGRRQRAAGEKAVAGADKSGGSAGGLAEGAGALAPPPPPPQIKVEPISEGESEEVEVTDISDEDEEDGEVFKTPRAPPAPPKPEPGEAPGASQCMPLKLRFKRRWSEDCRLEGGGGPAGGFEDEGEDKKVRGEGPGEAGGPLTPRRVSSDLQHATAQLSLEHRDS
# Procedure, shortened: as §1
# ETV3L = biological target: T4, ETV3L (Homo sapiens, UniProt Q6ZN32 1-361)
# T4 sequence: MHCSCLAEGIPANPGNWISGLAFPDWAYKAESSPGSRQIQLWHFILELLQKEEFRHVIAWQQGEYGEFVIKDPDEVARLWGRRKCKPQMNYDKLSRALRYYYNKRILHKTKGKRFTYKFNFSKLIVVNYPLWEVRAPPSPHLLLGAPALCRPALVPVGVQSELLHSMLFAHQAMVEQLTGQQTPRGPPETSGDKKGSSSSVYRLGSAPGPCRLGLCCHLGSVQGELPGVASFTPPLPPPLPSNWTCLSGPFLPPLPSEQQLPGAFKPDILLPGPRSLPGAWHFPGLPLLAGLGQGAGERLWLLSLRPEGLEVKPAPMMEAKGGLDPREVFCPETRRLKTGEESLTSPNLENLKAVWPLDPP
# Procedure, shortened: as §1
# ETS2 = biological target: T5, ETS2 (Homo sapiens, UniProt P15036 1-469)
# T5 sequence: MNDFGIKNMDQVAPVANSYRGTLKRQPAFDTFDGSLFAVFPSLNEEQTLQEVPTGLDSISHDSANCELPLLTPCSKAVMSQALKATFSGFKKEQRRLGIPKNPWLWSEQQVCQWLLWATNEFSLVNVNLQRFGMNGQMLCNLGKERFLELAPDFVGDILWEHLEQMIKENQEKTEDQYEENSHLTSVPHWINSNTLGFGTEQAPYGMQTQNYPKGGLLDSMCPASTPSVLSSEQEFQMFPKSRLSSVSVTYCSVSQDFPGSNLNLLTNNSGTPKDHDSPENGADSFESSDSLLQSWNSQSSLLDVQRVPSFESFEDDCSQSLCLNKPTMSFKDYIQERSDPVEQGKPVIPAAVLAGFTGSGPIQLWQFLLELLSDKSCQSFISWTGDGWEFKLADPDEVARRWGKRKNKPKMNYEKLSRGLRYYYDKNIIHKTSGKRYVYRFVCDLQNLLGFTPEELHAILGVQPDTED
# Procedure, shortened: as §1
# SPDEF = biological target: T6, SPDEF (Homo sapiens, UniProt O95238 1-335)
# T6 sequence: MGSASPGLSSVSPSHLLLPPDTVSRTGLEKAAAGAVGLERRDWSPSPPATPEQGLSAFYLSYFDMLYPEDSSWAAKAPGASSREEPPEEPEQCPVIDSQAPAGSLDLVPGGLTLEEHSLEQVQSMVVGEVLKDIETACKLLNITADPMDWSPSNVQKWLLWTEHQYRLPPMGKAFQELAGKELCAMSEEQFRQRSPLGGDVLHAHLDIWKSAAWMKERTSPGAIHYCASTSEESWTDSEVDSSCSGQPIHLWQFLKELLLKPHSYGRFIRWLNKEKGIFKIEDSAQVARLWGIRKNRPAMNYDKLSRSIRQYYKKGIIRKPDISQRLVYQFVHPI
# Procedure, shortened: as §1
# ETV7 = biological target: T7, ETV7 (Homo sapiens, UniProt Q9Y603 1-341)
# T7 sequence: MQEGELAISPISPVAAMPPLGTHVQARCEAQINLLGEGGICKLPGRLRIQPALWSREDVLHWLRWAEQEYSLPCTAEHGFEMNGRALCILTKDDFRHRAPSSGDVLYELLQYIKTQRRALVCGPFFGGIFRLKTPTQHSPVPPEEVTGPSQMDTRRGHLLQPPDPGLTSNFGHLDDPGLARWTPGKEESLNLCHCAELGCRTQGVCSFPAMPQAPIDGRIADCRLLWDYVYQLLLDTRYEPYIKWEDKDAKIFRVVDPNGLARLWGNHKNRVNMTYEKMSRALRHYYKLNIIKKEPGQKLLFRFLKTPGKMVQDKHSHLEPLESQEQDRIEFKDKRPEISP
# Procedure, shortened: as §1
# ETV3 = biological target: T8, ETV3 (Homo sapiens, UniProt P41162-2 1-143)
# T8 sequence: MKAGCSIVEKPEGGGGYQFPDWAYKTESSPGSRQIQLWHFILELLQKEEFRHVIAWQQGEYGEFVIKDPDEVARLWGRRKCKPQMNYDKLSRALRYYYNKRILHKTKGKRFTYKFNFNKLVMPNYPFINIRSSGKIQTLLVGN
# Procedure, shortened: as §1
# ETV6 = ETV6 (Homo sapiens, UniProt P41212 1-452)
# Sequence of ETV6 (P41212 whole entry): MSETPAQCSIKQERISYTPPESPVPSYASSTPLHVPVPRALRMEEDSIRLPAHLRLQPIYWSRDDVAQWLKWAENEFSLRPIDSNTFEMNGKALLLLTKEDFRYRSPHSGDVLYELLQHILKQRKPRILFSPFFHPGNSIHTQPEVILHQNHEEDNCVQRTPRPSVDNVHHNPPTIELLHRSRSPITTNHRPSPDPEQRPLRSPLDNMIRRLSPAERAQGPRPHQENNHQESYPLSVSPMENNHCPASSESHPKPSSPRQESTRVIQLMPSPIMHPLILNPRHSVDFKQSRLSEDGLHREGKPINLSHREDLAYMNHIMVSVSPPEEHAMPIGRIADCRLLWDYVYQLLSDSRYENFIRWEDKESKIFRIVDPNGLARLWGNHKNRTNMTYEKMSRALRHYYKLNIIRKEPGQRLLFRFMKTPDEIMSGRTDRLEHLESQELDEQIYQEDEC
# Procedure, shortened: as §1
sequence,measurement,setting,value
GCTGGT,binding signal,ELK4,"1.45 fold enrichment (6-mer frequency, TF over GST control)"
same,binding signal,ELF3,"1.16 fold enrichment (6-mer frequency, TF over GST control)"
same,binding signal,ETV1,"1.02 fold enrichment (6-mer frequency, TF over GST control)"
same,binding signal,ERF,"1.14 fold enrichment (6-mer frequency, TF over GST control)"
same,binding signal,ETV3L,"1.19 fold enrichment (6-mer frequency, TF over GST control)"
same,binding signal,ETS2,"1.17 fold enrichment (6-mer frequency, TF over GST control)"
same,binding signal,SPDEF,"1.2 fold enrichment (6-mer frequency, TF over GST control)"
same,binding signal,ETV7,"1.17 fold enrichment (6-mer frequency, TF over GST control)"
same,binding signal,ETV3,"1.29 fold enrichment (6-mer frequency, TF over GST control)"
same,binding signal,ETV6,"1.13 fold enrichment (6-mer frequency, TF over GST control)"
